# Laboratory results taken from the supplement of paper PMC4466140.
# B1: unnamed (peptide)
# chain: IRMPSNPALPKKLLN
# Biological target: AgAbp1
# Assay: SPOT peptide array binding signal intensity (averaged, normalized) (arbitrary units (background-subtracted, floor 0; scale differs between SH3 domains)); higher = stronger binding of the SH3 domain to the peptide
# Outline: (§1)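 Peptides were synthetic 15-mers on cellulose membranes, with every cysteine replaced by serine. They were incubated overnight at 4°C with GST-SH3 domains from four yeast species at 10 μg/ml in TBS-based blocking buffer. Binding signal, the replicate-averaged normalized and background-subtracted spot intensity, is in arbitrary units that differ between domains.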
row,Binder,SPOT peptide array binding signal intensity
1,B1,194

# Biological target: AgBbc1
# Assay: as above
# Outline: as §1
row,Binder,SPOT peptide array binding signal intensity
1,B1,40

# Biological target: AgBem1-D1
# Assay: as above
# Outline: as §1
row,Binder,SPOT peptide array binding signal intensity
1,B1,431

# Biological target: AgBzz1-D1
# Assay: as above
# Outline: as §1
row,Binder,SPOT peptide array binding signal intensity
1,B1,10

# Biological target: AgBzz1-D2
# Assay: as above
# Outline: as §1
row,Binder,SPOT peptide array binding signal intensity
1,B1,10

# Biological target: AgCyk3
# Assay: as above
# Outline: as §1
row,Binder,SPOT peptide array binding signal intensity
1,B1,1

# Biological target: AgFus1
# Assay: as above
# Outline: as §1
row,Binder,SPOT peptide array binding signal intensity
1,B1,806

# Biological target: AgHof1
# Assay: as above
# Outline: as §1
row,Binder,SPOT peptide array binding signal intensity
1,B1,59.5

# Biological target: AgHse1
# Assay: as above
# Outline: as §1
row,Binder,SPOT peptide array binding signal intensity
1,B1,367

# Biological target: AgLsb1
# Assay: as above
# Outline: as §1
row,Binder,SPOT peptide array binding signal intensity
1,B1,2.5

# Biological target: AgLsb4
# Assay: as above
# Outline: as §1
row,Binder,SPOT peptide array binding signal intensity
1,B1,21.5

# Biological target: AgMyo5
# Assay: as above
# Outline: as §1
row,Binder,SPOT peptide array binding signal intensity
1,B1,1.75

# Biological target: AgNbp2
# Assay: as above
# Outline: as §1
row,Binder,SPOT peptide array binding signal intensity
1,B1,308

# Biological target: AgRvs167
# Assay: as above
# Outline: as §1
row,Binder,SPOT peptide array binding signal intensity
1,B1,2.33

# Biological target: AgSho1
# Assay: as above
# Outline: as §1
row,Binder,SPOT peptide array binding signal intensity
1,B1,852

# Biological target: AgSla1-D1-D2
# Assay: as above
# Outline: as §1
row,Binder,SPOT peptide array binding signal intensity
1,B1,16

# Biological target: AgSla1-D3
# Assay: as above
# Outline: as §1
row,Binder,SPOT peptide array binding signal intensity
1,B1,7.5

# Biological target: CaAbp1-D1
# Assay: as above
# Outline: as §1
row,Binder,SPOT peptide array binding signal intensity
1,B1,616

# Biological target: CaAbp1-D2
# Assay: as above
# Outline: as §1
row,Binder,SPOT peptide array binding signal intensity
1,B1,1080

# Biological target: CaBbc1
# Assay: as above
# Outline: as §1
row,Binder,SPOT peptide array binding signal intensity
1,B1,126

# Biological target: CaBem1-D1
# Assay: as above
# Outline: as §1
row,Binder,SPOT peptide array binding signal intensity
1,B1,444

# Biological target: CaBzz1-D1
# Assay: as above
# Outline: as §1
row,Binder,SPOT peptide array binding signal intensity
1,B1,314

# Biological target: CaBzz1-D2
# Assay: as above
# Outline: as §1
row,Binder,SPOT peptide array binding signal intensity
1,B1,247

# Biological target: CaCyk3
# Assay: as above
# Outline: as §1
row,Binder,SPOT peptide array binding signal intensity
1,B1,15

# Biological target: CaFus1
# Assay: as above
# Outline: as §1
row,Binder,SPOT peptide array binding signal intensity
1,B1,1400

# Biological target: CaHof1
# Assay: as above
# Outline: as §1
row,Binder,SPOT peptide array binding signal intensity
1,B1,≤ 0

# Biological target: CaHse1
# Assay: as above
# Outline: as §1
row,Binder,SPOT peptide array binding signal intensity
1,B1,504

# Biological target: CaLsb1
# Assay: as above
# Outline: as §1
row,Binder,SPOT peptide array binding signal intensity
1,B1,15.5

# Biological target: CaLsb4
# Assay: as above
# Outline: as §1
row,Binder,SPOT peptide array binding signal intensity
1,B1,692

# Biological target: CaMyo5
# Assay: as above
# Outline: as §1
row,Binder,SPOT peptide array binding signal intensity
1,B1,97.5

# Biological target: CaNbp2
# Assay: as above
# Outline: as §1
row,Binder,SPOT peptide array binding signal intensity
1,B1,1060

# Biological target: CaRvs167
# Assay: as above
# Outline: as §1
row,Binder,SPOT peptide array binding signal intensity
1,B1,65.7

# Biological target: CaRvs167-3
# Assay: as above
# Outline: as §1
row,Binder,SPOT peptide array binding signal intensity
1,B1,3.5

# Biological target: CaSho1
# Assay: as above
# Outline: as §1
row,Binder,SPOT peptide array binding signal intensity
1,B1,2070

# Biological target: CaSla1-D1-D2
# Assay: as above
# Outline: as §1
row,Binder,SPOT peptide array binding signal intensity
1,B1,476

# Biological target: CaSla1-D3
# Assay: as above
# Outline: as §1
row,Binder,SPOT peptide array binding signal intensity
1,B1,424

# Biological target: ScAbp1
# Assay: as above
# Outline: as §1
row,Binder,SPOT peptide array binding signal intensity
1,B1,104

# Biological target: ScBbc1
# Assay: as above
# Outline: as §1
row,Binder,SPOT peptide array binding signal intensity
1,B1,9.5

# Biological target: ScBem1-D1
# Assay: as above
# Outline: as §1
row,Binder,SPOT peptide array binding signal intensity
1,B1,2

# Biological target: ScBzz1-D1
# Assay: as above
# Outline: as §1
row,Binder,SPOT peptide array binding signal intensity
1,B1,17

# Biological target: ScBzz1-D2
# Assay: as above
# Outline: as §1
row,Binder,SPOT peptide array binding signal intensity
1,B1,29

# Biological target: ScCyk3
# Assay: as above
# Outline: as §1
row,Binder,SPOT peptide array binding signal intensity
1,B1,6

# Biological target: ScFus1
# Assay: as above
# Outline: as §1
row,Binder,SPOT peptide array binding signal intensity
1,B1,805

# Biological target: ScHof1
# Assay: as above
# Outline: as §1
row,Binder,SPOT peptide array binding signal intensity
1,B1,5.5

# Biological target: ScHse1
# Assay: as above
# Outline: as §1
row,Binder,SPOT peptide array binding signal intensity
1,B1,89.5

# Biological target: ScLsb1
# Assay: as above
# Outline: as §1
row,Binder,SPOT peptide array binding signal intensity
1,B1,102

# Biological target: ScLsb2
# Assay: as above
# Outline: as §1
row,Binder,SPOT peptide array binding signal intensity
1,B1,≤ 0

# Biological target: ScLsb3
# Assay: as above
# Outline: as §1
row,Binder,SPOT peptide array binding signal intensity
1,B1,769

# Biological target: ScLsb4
# Assay: as above
# Outline: as §1
row,Binder,SPOT peptide array binding signal intensity
1,B1,296

# Biological target: ScMyo3
# Assay: as above
# Outline: as §1
row,Binder,SPOT peptide array binding signal intensity
1,B1,35.2

# Biological target: ScMyo5
# Assay: as above
# Outline: as §1
row,Binder,SPOT peptide array binding signal intensity
1,B1,2

# Biological target: ScNbp2
# Assay: as above
# Outline: as §1
row,Binder,SPOT peptide array binding signal intensity
1,B1,509

# Biological target: ScPex13
# Assay: as above
# Outline: as §1
row,Binder,SPOT peptide array binding signal intensity
1,B1,195

# Biological target: ScRvs167
# Assay: as above
# Outline: as §1
row,Binder,SPOT peptide array binding signal intensity
1,B1,32.5

# Biological target: ScSho1
# Assay: as above
# Outline: as §1
row,Binder,SPOT peptide array binding signal intensity
1,B1,1060

# Biological target: ScSla1-D1-D2
# Assay: as above
# Outline: as §1
row,Binder,SPOT peptide array binding signal intensity
1,B1,544

# Biological target: ScSla1-D3
# Assay: as above
# Outline: as §1
row,Binder,SPOT peptide array binding signal intensity
1,B1,277

# Biological target: SpAbp1-D1
# Assay: as above
# Outline: as §1
row,Binder,SPOT peptide array binding signal intensity
1,B1,268

# Biological target: SpBbc1
# Assay: as above
# Outline: as §1
row,Binder,SPOT peptide array binding signal intensity
1,B1,5

# Biological target: SpBzz1-D1
# Assay: as above
# Outline: as §1
row,Binder,SPOT peptide array binding signal intensity
1,B1,700

# Biological target: SpBzz1-D2
# Assay: as above
# Outline: as §1
row,Binder,SPOT peptide array binding signal intensity
1,B1,41

# Biological target: SpCyk3
# Assay: as above
# Outline: as §1
row,Binder,SPOT peptide array binding signal intensity
1,B1,4

# Biological target: SpHof1
# Assay: as above
# Outline: as §1
row,Binder,SPOT peptide array binding signal intensity
1,B1,53.2

# Biological target: SpHof1-2
# Assay: as above
# Outline: as §1
row,Binder,SPOT peptide array binding signal intensity
1,B1,30

# Biological target: SpHof1-3
# Assay: as above
# Outline: as §1
row,Binder,SPOT peptide array binding signal intensity
1,B1,22.8

# Biological target: SpHse1
# Assay: as above
# Outline: as §1
row,Binder,SPOT peptide array binding signal intensity
1,B1,294

# Biological target: SpLsb1
# Assay: as above
# Outline: as §1
row,Binder,SPOT peptide array binding signal intensity
1,B1,16.8

# Biological target: SpLsb4
# Assay: as above
# Outline: as §1
row,Binder,SPOT peptide array binding signal intensity
1,B1,1170

# Biological target: SpMyo1
# Assay: as above
# Outline: as §1
row,Binder,SPOT peptide array binding signal intensity
1,B1,67.5

# Biological target: SpNbp2
# Assay: as above
# Outline: as §1
row,Binder,SPOT peptide array binding signal intensity
1,B1,241

# Biological target: SpPex13
# Assay: as above
# Outline: as §1
row,Binder,SPOT peptide array binding signal intensity
1,B1,136

# Biological target: SpRvs167
# Assay: as above
# Outline: as §1
row,Binder,SPOT peptide array binding signal intensity
1,B1,107

# Biological target: SpSla1-D1-D2
# Assay: as above
# Outline: as §1
row,Binder,SPOT peptide array binding signal intensity
1,B1,17.5

# Biological target: SpSla1-D3
# Assay: as above
# Outline: as §1
row,Binder,SPOT peptide array binding signal intensity
1,B1,477
